Screen size: about 5,500 compounds; about 2,000 (36%) were called active. Not shown: some 18% with an inconclusive outcome. Rule as the data show it: active = normalized growth mostly below about 0.91 (no sharp cut-off); inconclusive = no clear call, values can overlap the other calls; inactive = mostly above about 0.92. The list shows a part of the results.
Experiment: chemical genetic growth profiling, strain panel (AID 1159580);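 also: tested at 20 µM; growth read once vehicle control cultures reached saturation at 30 °C; 1 = growth at the plate median or of vehicle wells; lower values mean less growth of the strain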
Conditions: growth OD

Measured: normalized growth

COc1ccc2c(c1)c(CC(=O)OCC(=O)O)c(C)n2C(=O)c1ccc(Cl)cc1
inactive: S. cerevisiae deletion strains, locus YJR075W, strain HOC1, stronger effect = lower value 1.03 | S. cerevisiae deletion strains, locus YKL009W, strain mrt4, stronger effect = lower value 0.951 | S. cerevisiae deletion strains, locus YKL068W, stronger effect = lower value 1.01 | S. cerevisiae deletion strains, locus YKL085W, strain MDH1 (second series), stronger effect = lower value 0.984 | S. cerevisiae deletion strains, locus YKL085W, strain MDH1, stronger effect = lower value 0.984 | S. cerevisiae deletion strains, locus YKL160W, strain elf1, stronger effect = lower value 0.99 | S. cerevisiae deletion strains, locus YKL190W, strain CNB1, stronger effect = lower value 1.01 | S. cerevisiae deletion strains, locus YKR001C, strain vps1, stronger effect = lower value 1.02 | S. cerevisiae deletion strains, locus YKR026C, strain gcn3, stronger effect = lower value 0.991 | S. cerevisiae deletion strains, locus YKR091W, strain srl3, stronger effect = lower value 1 | S. cerevisiae deletion strains, locus YLL001W, strain dnm1, stronger effect = lower value 0.958 | S. cerevisiae deletion strains, locus YLL026W, stronger effect = lower value 0.997 | S. cerevisiae deletion strains, locus YLL041C, strain sdh2, stronger effect = lower value 0.995 | S. cerevisiae deletion strains, locus YLR027C, strain aat2, stronger effect = lower value 0.971 | S. cerevisiae deletion strains, locus YLR039C, strain RIC1, stronger effect = lower value 1.03 | S. cerevisiae deletion strains, locus YLR058C, strain SHM2, stronger effect = lower value 1.02 | S. cerevisiae deletion strains, locus YLR102C, strain apc9, stronger effect = lower value 1.01 | S. cerevisiae deletion strains, locus YLR113W, strain HOG1, stronger effect = lower value 0.991 | S. cerevisiae deletion strains, locus YLR221C, strain rsa3, stronger effect = lower value 0.998 | S. cerevisiae deletion strains, locus YLR258W, strain gsy2, stronger effect = lower value 1 | S. cerevisiae deletion strains, locus YLR262C, strain YPT6 (second series), stronger effect = lower value 0.99 | S. cerevisiae deletion strains, locus YLR262C, strain YPT6, stronger effect = lower value 1.03 | S. cerevisiae deletion strains, locus YLR268W, strain sec22, stronger effect = lower value 1.06 | S. cerevisiae deletion strains, locus YLR320W, strain mms22, stronger effect = lower value 1.01 | S. cerevisiae deletion strains, locus YLR330W, strain CHS5, stronger effect = lower value 1.01 | S. cerevisiae deletion strains, locus YLR342W, strain FKS1 (second series), stronger effect = lower value 1.02 | S. cerevisiae deletion strains, locus YLR342W, strain FKS1, stronger effect = lower value 0.971 | S. cerevisiae deletion strains, locus YLR357W, strain rsc2, stronger effect = lower value 0.946 | S. cerevisiae deletion strains, locus YLR370C, strain arc18, stronger effect = lower value 0.983 | S. cerevisiae deletion strains, locus YLR371W, strain rom2, stronger effect = lower value 1.02 | S. cerevisiae deletion strains, locus YLR384C, strain iki3, stronger effect = lower value 0.982 | S. cerevisiae deletion strains, locus YLR418C, strain cdc73, stronger effect = lower value 1.03 | S. cerevisiae deletion strains, locus YML016C, strain PPZ1, stronger effect = lower value 1 | S. cerevisiae deletion strains, locus YML032C, strain rad52, stronger effect = lower value 1.02 | S. cerevisiae deletion strains, locus YML120C, strain ndi1, stronger effect = lower value 0.982 | S. cerevisiae deletion strains, locus YML124C, strain tub3, stronger effect = lower value 1.02 | S. cerevisiae deletion strains, locus YMR058W, strain fet3, stronger effect = lower value 0.995 | S. cerevisiae deletion strains, locus YMR078C, strain ctf18, stronger effect = lower value 1.01 | S. cerevisiae deletion strains, locus YMR125W, strain sto1, stronger effect = lower value 1 | S. cerevisiae deletion strains, locus YMR129W, stronger effect = lower value 1.01 | S. cerevisiae deletion strains, locus YMR205C, strain PFK2, stronger effect = lower value 0.976 | S. cerevisiae deletion strains, locus YMR223W, strain ubp8, stronger effect = lower value 1.02 | S. cerevisiae deletion strains, locus YMR231W, strain pep5, stronger effect = lower value 0.991 | S. cerevisiae deletion strains, locus YMR263W, strain SAP30, stronger effect = lower value 1.02 | S. cerevisiae deletion strains, locus YMR307W, strain GAS1, stronger effect = lower value 1.04 | S. cerevisiae deletion strains, locus YNL067W, strain RPL9B, stronger effect = lower value 1.03 | S. cerevisiae deletion strains, locus YNL071W, strain lat1, stronger effect = lower value 1.01 | S. cerevisiae deletion strains, locus YNL128W, strain TEP1, stronger effect = lower value 1.02 | S. cerevisiae deletion strains, locus YNL153C, strain GIM3, stronger effect = lower value 1.02 | S. cerevisiae deletion strains, locus YNL183C, strain NPR1, stronger effect = lower value 0.868 | S. cerevisiae deletion strains, locus YNL209W, strain ssb2, stronger effect = lower value 1.01 | S. cerevisiae deletion strains, locus YNL233W, strain BNI4, stronger effect = lower value 1.02 | S. cerevisiae deletion strains, locus YNL248C, strain rpa49, stronger effect = lower value 1.03 | S. cerevisiae deletion strains, locus YNL250W, strain rad50, stronger effect = lower value 1.02 | S. cerevisiae deletion strains, locus YNL271C, strain bni1, stronger effect = lower value 1.02 | S. cerevisiae deletion strains, locus YNL298W, strain CLA4, stronger effect = lower value 0.998 | S. cerevisiae deletion strains, locus YNL307C, strain MCK1, stronger effect = lower value 1.02 | S. cerevisiae deletion strains, locus YNL322C, strain KRE1 (second series), stronger effect = lower value 1.01 | S. cerevisiae deletion strains, locus YNL322C, strain KRE1, stronger effect = lower value 1.01 | S. cerevisiae deletion strains, locus YNR049C, strain mso1, stronger effect = lower value 0.995 | S. cerevisiae deletion strains, locus YNR052C, strain pop2, stronger effect = lower value 1 | S. cerevisiae deletion strains, locus YOL006C, strain TOP1, stronger effect = lower value 1.11 | S. cerevisiae deletion strains, locus YOL012C, strain htz1 0.843 | S. cerevisiae deletion strains, locus YOL147C, strain pex11, stronger effect = lower value 1.02 | S. cerevisiae deletion strains, locus YOR001W, strain rrp6, stronger effect = lower value 0.969 | S. cerevisiae deletion strains, locus YOR061W, strain CKA2, stronger effect = lower value 1.01 | S. cerevisiae deletion strains, locus YOR069W, strain VPS5, stronger effect = lower value 1.01 | S. cerevisiae deletion strains, locus YOR070C, strain gyp1, stronger effect = lower value 1.01 | S. cerevisiae deletion strains, locus YOR080W, strain dia2, stronger effect = lower value 0.976 | S. cerevisiae deletion strains, locus YOR083W, strain WHI5, stronger effect = lower value 0.951 | S. cerevisiae deletion strains, locus YOR106W, strain vam3, stronger effect = lower value 0.975 | S. cerevisiae deletion strains, locus YOR136W, strain idh2, stronger effect = lower value 1.02 | S. cerevisiae deletion strains, locus YOR144C, strain elg1, stronger effect = lower value 1.02 | S. cerevisiae deletion strains, locus YOR184W, strain ser1, stronger effect = lower value 1.02 | S. cerevisiae deletion strains, locus YOR231W, strain MKK1, stronger effect = lower value 0.97 | S. cerevisiae deletion strains, locus YOR265W, strain rbl2, stronger effect = lower value 1 | S. cerevisiae deletion strains, locus YOR270C, strain vph1, stronger effect = lower value 1 | S. cerevisiae deletion strains, locus YOR290C, strain snf2, stronger effect = lower value 1.02 | S. cerevisiae deletion strains, locus YOR316C, strain cot1, stronger effect = lower value 1.02 | S. cerevisiae deletion strains, locus YPL051W, strain arl3, stronger effect = lower value 0.998 | S. cerevisiae deletion strains, locus YPL055C, strain LGE1, stronger effect = lower value 1.02 | S. cerevisiae deletion strains, locus YPL078C, strain atp4, stronger effect = lower value 0.986 | S. cerevisiae deletion strains, locus YPL106C, strain sse1, stronger effect = lower value 1.02 | S. cerevisiae deletion strains, locus YPL240C, strain hsp82, stronger effect = lower value 0.982 | S. cerevisiae deletion strains, locus YPL241C, strain CIN2, stronger effect = lower value 1 | S. cerevisiae deletion strains, locus YPL256C, strain CLN2, stronger effect = lower value 0.963 | S. cerevisiae deletion strains, locus YPR119W, strain clb2, stronger effect = lower value 1.01 | S. cerevisiae deletion strains, locus YPR141C, strain kar3, stronger effect = lower value 1.02 | S. cerevisiae deletion strains, locus YPR163C, strain tif3, stronger effect = lower value 1.02 | S. cerevisiae deletion strains, locus YPR167C, strain met16, stronger effect = lower value 1.01 | S. cerevisiae deletion strains, strain wtn01, stronger effect = lower value 1.02 | S. cerevisiae strains, strain wild type, stronger effect = lower value 1.01

From PubChem BioAssay AID1159580 (chemical genetic matrix, 2015)
